# Measurements published in PubChem BioAssay (NCATS).
# “And” between values parts separate entries of the source, which are not always exact repeats. Equal values may be shown once. Unmarked numbers belong to inactive results. Inconclusive results are not listed. Where a call stands in place of a potency, no number is given. The source made the active and inactive calls. Unless noted, calls come from the whole dose curve; as a rule, active = well fitted curve in the direction sought with a large enough effect; inconclusive = small, poorly fitted or top-dose-only effect, or another doubt; inactive = no such curve, though single readings can be large; an effect the other way counts as inactive or inconclusive.
# How the values were obtained:
# [1] = AP1 Signaling Pathway (AID 357; active = well fitted curve in either direction with a large enough effect, not every such curve was filed as active;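 note: ME-180 reporter cells stimulated with EGF at its EC50 level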); conditions: ME-180 AP-1-bla reporter, EGF-induced, beta-lactamase ratio, 5 h; at 7.69 µM (top of the series) unless noted
# Procedure, shortened: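 A ratiometric CCF4 readout (405 nm excitation; 460 and 530 nm emission) quantified AP-1-driven beta-lactamase in ME-180 cells after 5 h with compound and EC50 EGF; AC50 values were derived for activators and inhibitors.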
# [2] = target: Cytochrome P450 1A2 (Homo sapiens) (UniProt P05177); experiment: p450-cyp1a2 (AID 410; calls by dose curve; note: potency is the fitted concentration of half-maximal effect)
# Procedure, shortened: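 O-Demethylation of luciferin 6' methyl ether by human CYP1A2 is monitored as luciferase luminescence. Substrate sits at Km (100uM); enzyme is 20nM. Values are scaled to 57 uM furafylline as maximal inhibition.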
# [3] = NFAT Signaling Pathway (AID 444; active = well fitted curve in either direction with a large enough effect, not every such curve was filed as active;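 note: carbachol stimulus at about its EC50 of 1 µM final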); conditions: Jurkat NFAT-bla M1, carbachol, beta-lactamase ratio, 5 h; at 7.69 µM (top of the series) unless noted
# Procedure, shortened: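 Jurkat cells carrying an NFAT-driven β-lactamase reporter and co-transfected muscarinic M1 receptor were treated with compound plus carbachol (1 uM final, an EC50 level) for 5 h at 37 °C. CCF4 loading followed for 1 h at RT; 460/530 nm ratio gave %activity.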
# [4] = Stat Signaling Pathway (AID 446; active = well fitted curve in either direction with a large enough effect, not every such curve was filed as active;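 note: ME-180 cervical cancer cells given 40 pM IL-6 alongside compound; SIE-controlled beta-lactamase reporter measured as 460/530 nm FRET emission ratio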); conditions: ME-180 SIE beta-lactamase reporter, IL-6 stimulated, 5 h; at 7.69 µM (top of the series) unless noted
# Procedure, shortened: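 FRET read-out (405 nm excitation, 460/530 nm emission) of a beta-lactamase reporter under a STAT-inducible element in ME-180 cervical carcinoma cells. Cells with compound receive 40 pM IL-6 for 5 h. Values are normalised to AC90 stimulation and AC90 JAK-inhibitor controls.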
# [5] = target: Glucocorticoid receptor (Homo sapiens) (UniProt P04150); experiment: GR-GFP Redistribution (AID 450;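 active = compounds whose dose series gives a full or clear partial fitted curve of increased nuclear translocation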; note: potency is the fitted concentration of half-maximal effect); conditions: U2OS GR-GFP nuclear translocation, laser cytometry, 2 h
# Glucocorticoid receptor (Homo sapiens), sequence (P04150 whole entry, looked up, the tested form may be a part): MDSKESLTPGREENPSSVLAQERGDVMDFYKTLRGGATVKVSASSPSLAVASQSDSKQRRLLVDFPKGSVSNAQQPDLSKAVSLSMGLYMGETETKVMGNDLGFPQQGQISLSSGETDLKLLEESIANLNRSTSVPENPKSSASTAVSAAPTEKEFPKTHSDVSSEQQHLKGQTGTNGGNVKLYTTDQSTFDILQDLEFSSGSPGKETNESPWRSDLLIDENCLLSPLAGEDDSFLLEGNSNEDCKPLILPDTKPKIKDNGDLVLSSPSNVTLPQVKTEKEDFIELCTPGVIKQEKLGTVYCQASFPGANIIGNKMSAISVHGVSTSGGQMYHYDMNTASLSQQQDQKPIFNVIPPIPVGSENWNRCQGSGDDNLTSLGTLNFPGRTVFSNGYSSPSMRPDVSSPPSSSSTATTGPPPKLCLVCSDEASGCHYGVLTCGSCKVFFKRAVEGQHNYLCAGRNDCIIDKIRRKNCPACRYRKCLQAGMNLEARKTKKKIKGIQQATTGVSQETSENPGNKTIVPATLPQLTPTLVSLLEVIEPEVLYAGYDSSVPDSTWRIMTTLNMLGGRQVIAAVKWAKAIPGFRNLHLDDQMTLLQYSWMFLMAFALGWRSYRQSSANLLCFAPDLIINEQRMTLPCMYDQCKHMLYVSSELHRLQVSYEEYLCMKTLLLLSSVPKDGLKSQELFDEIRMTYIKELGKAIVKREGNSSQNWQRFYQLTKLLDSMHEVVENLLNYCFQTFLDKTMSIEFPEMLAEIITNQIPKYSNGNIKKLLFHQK
# [6] = target: Glucocorticoid receptor (Homo sapiens) (UniProt P04150); experiment: GR-EFC Redistribution (AID 451; calls by dose curve; note: potency is the fitted concentration of half-maximal effect); conditions: CHO-K1 GR-EFC translocation, beta-gal luminescence, 2 h
# Procedure, shortened: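 CHO-K1 cells stably expressing nuclear-localized β-gal enzyme acceptor and GR fused C-terminally to the enzyme donor fragment; ligand-driven nuclear translocation restores β-gal by complementation. Compounds titrated up to 46 uM final, 2 h at 37 °C; luminescence read.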
# [7] = target: 3',5'-cyclic-AMP phosphodiesterase 4B (Homo sapiens) (UniProt Q07343); experiment: qHTS Assay for Inhibitors of PDE-IV (AID 607; active = well fitted activation curve with a large enough effect in the main read-out, with a control signal flat, not every such curve was filed as active)
# 3',5'-cyclic-AMP phosphodiesterase 4B (Homo sapiens), sequence (Q07343 whole entry, looked up): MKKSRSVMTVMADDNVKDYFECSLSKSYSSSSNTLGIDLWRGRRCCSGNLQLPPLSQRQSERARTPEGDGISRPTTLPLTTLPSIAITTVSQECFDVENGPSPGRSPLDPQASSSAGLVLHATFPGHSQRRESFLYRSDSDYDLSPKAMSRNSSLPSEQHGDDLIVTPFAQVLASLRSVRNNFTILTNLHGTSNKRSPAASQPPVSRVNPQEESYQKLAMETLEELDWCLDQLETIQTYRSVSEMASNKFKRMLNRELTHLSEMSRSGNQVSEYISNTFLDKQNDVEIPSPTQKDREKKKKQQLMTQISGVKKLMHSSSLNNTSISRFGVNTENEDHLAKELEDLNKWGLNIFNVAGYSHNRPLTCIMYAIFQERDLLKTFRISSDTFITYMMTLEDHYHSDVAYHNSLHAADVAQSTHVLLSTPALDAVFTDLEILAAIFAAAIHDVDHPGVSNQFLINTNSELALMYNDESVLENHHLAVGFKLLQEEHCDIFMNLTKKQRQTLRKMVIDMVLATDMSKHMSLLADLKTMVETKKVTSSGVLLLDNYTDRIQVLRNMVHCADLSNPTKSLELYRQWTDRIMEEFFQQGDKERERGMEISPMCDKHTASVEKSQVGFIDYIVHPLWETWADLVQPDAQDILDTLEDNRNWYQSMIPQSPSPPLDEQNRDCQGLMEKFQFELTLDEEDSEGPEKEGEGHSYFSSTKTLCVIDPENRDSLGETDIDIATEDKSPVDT
# Procedure, shortened: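 Cell-based read-out of cAMP via a modified cyclic nucleotide-gated channel and membrane potential dye (535/590 nm) in HEK293 cells expressing PDE4 endogenously. Compounds tested up to 22.9 uM final; 100 uM RO 20-1724 reference.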
# [8] = target: Guanine nucleotide-binding protein G(i) subunit alpha-1 (Homo sapiens) (UniProt P63096); experiment: qHTS Assay for Inhibitors of RGS12 GoLoco Motif Activity (Green Fluorophore) (AID 879);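 note: negative values mean loss of peptide binding seen as reduced polarization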
# Guanine nucleotide-binding protein G(i) subunit alpha-1 (Homo sapiens), sequence (P63096 whole entry, looked up): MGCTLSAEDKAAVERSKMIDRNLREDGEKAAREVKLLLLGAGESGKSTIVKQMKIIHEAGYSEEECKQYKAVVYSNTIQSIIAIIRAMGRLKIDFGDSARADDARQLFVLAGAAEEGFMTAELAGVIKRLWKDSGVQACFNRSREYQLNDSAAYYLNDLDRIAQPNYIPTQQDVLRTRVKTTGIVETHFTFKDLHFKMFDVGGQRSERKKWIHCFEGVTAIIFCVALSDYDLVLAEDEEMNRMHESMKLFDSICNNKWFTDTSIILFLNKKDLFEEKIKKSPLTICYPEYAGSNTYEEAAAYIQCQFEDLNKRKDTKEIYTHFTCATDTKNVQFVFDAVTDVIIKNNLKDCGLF
# Procedure, shortened: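 A drop in FITC polarization marked displacement of the FITC-tagged RGS12 GoLoco peptide (10 nM) from Gαi1 (50 nM). Compounds were incubated 10 min at room temperature in Tris pH 7.5 buffer containing 150 mM NaCl, 0.1 mM GDP and 0.05% NP40; unlabeled peptide titration served as control.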
# [9] = target: Cytochrome P450 3A4 (Homo sapiens) (UniProt P08684); experiment: qHTS Assay for Activators of Cytochrome P450 3A4 (AID 885); note: nearly all actives have a fitted effect of over 65% in size
# Cytochrome P450 3A4 (Homo sapiens), sequence (P08684 whole entry, looked up): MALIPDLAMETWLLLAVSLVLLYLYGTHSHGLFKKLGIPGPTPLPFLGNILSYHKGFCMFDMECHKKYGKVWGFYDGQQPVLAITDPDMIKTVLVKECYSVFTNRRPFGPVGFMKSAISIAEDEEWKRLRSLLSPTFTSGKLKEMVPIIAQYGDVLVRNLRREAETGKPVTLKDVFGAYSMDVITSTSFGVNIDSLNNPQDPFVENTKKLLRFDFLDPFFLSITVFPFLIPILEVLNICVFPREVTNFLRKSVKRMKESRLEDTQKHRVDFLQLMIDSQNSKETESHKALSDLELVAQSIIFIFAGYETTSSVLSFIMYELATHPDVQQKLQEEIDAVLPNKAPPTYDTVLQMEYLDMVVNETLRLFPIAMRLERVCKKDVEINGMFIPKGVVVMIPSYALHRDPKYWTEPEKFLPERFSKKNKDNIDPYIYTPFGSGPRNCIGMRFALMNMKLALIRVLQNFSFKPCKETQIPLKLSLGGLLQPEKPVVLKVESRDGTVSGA
# Procedure, shortened: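 Luminescent readout of luciferin formed from 25 uM Luciferin-PPXE (KM level) by 20 nM CYP3A4 in 200 mM KPO4, with 60 min NADPH-driven reaction at room temperature after 10 min compound exposure. Ketoconazole (57 uM) defined 100% inhibition.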
# [10] = qHTS Assay for Identification of Small Molecule Antagonists for NFkB Signaling Pathway (AID 895; active = well fitted inhibition curve with a large enough effect in the signal ratio, with a control signal flat, not every such curve was filed as active; the % refers to the signal ratio)
# Procedure, shortened: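 NFkB-bla ME-180 cervical carcinoma cells with beta-lactamase reporter under NFkB response element; compounds added, then TNF alpha at 10 pM final (EC50), 5 h at 37 C. LiveBLAzer substrate 2 h, room temperature; emission 460/530 nm at 405 nm excitation.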
# [11] = qHTS Assay for Identification of Small Molecule Agonists for Thrombopoietin (TPO) Signaling Pathway (AID 917)
# Procedure, shortened: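 Luciferase reporter (Glycoprotein IIb promoter) in IL-3-deprived Ba/F3 cells carrying human TPO receptor; compounds co-added with 26 pM TPO, incubated 24 h, 37 C. Steadylite luminescence measured after 10 min.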
# [12] = target: Muscarinic acetylcholine receptor M1 (Rattus norvegicus) (UniProt P08482); experiment: qHTS Assay for Antagonists of Acetylcholine Muscarinic M1 Receptor: Kinetic Measurement of Intracellular Calcium Response (AID 943); note: nearly all actives have a fitted effect of over 75% in size; note: potency is the fitted concentration of half-maximal effect;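 for activity change, negative = inhibition: Fluo-4 calcium signal as peak divided by basal fluorescence over 4 min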
# Muscarinic acetylcholine receptor M1 (Rattus norvegicus), sequence (P08482 whole entry, looked up): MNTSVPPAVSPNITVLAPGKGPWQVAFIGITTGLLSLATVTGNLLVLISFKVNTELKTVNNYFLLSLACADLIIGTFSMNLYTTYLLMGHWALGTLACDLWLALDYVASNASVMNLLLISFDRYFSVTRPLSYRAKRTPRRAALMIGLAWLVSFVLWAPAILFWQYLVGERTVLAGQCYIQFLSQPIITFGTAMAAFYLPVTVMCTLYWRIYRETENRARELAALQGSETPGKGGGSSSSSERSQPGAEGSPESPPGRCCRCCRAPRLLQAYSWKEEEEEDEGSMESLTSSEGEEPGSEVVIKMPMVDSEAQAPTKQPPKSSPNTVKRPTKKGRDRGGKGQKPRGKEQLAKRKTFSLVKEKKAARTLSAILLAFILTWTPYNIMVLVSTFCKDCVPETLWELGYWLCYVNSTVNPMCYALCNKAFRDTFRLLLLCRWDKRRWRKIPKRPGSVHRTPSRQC
# Procedure, shortened: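 Antagonism is measured as inhibition of the carbachol-evoked calcium rise in CHO cells transfected with rat M1. Cells are dye-loaded, exposed to compound for 10 min, then stimulated with 100 nM carbachol (EC80).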
# [13] = target: Pyruvate kinase (Leishmania mexicana) (UniProt Q27686); experiment: qHTS Validation Assay for Inhibitors of Leishmania Mexicana Pyruvate Kinase (AID 945)
# Pyruvate kinase (Leishmania mexicana), sequence (Q27686 2-499 E452W): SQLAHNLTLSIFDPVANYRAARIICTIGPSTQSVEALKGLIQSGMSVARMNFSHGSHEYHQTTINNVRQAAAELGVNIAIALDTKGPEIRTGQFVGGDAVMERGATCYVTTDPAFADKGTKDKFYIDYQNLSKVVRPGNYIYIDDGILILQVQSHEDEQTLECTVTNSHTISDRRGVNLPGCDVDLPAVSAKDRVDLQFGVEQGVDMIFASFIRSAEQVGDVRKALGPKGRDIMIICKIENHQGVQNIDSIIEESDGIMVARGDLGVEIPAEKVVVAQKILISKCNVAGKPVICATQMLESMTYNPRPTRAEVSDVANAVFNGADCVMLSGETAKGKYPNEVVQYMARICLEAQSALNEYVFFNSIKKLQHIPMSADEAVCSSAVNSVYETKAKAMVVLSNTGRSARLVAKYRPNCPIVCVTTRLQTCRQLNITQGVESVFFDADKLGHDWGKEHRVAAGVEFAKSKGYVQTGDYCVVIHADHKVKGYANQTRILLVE
# Procedure, shortened: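 Eight-point qHTS titrations in triplicate, data normalized to DMSO neutral control. Reaction: 0.2 nM LmPYK E451W mutant, 0.5 mM PEP, 0.1 mM ADP, 7 mM MgCl2, pH 7.2, one hour at room temperature; luminescent ATP detection.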
# [14] = target: Pyruvate kinase PKM (Homo sapiens) (UniProt P14618); experiment: qHTS Assay for Activators of Human Muscle Pyruvate Kinase (AID 954; active = well fitted curve in the direction sought with a large enough effect, not every such curve was filed as active)
# Pyruvate kinase PKM (Homo sapiens), sequence (P14618 whole entry, looked up): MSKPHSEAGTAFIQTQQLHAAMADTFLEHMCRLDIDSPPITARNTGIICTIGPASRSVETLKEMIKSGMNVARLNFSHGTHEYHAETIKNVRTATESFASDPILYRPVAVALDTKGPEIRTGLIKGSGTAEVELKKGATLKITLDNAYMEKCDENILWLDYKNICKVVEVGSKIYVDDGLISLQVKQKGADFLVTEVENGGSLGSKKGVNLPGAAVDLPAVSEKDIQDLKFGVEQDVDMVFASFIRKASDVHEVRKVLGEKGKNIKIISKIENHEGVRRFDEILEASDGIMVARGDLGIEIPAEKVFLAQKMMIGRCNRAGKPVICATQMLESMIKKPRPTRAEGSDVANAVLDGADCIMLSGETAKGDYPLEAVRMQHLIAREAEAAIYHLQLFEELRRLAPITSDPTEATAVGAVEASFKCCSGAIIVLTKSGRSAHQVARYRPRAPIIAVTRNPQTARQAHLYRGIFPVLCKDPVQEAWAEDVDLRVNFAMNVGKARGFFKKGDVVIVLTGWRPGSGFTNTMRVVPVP
# Procedure, shortened: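 ATP production by PKM2 detected via luciferase luminescence after 1 h room-temperature reaction (0.1 nM enzyme, PEP at Km 0.5 mM, ADP 0.1 mM, pH 7.2 imidazole buffer). Inhibition scaled to no-enzyme control; activation referenced to 0.3 nM enzyme wells.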
# [15] = target: Alpha-galactosidase (Coffea arabica) (UniProt Q42656); experiment: Counterscreen for Glucocerebrosidase Inhibitors: qHTS Assay for Coffee Bean alpha-Galactosidase at pH 4.5 (AID 957)
# Alpha-galactosidase (Coffea arabica), sequence (Q42656 whole entry, looked up): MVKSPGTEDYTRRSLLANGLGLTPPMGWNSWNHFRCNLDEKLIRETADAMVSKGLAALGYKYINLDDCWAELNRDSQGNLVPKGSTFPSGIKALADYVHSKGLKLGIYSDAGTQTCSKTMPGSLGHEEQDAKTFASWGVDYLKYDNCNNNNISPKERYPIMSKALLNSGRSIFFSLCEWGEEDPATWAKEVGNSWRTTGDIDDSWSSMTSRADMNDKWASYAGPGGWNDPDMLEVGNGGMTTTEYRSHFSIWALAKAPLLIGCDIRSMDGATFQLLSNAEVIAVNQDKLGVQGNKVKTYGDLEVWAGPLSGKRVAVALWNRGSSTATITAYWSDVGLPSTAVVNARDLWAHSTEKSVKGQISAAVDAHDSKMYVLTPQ
# Procedure, shortened: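 Enzyme is added first (2 nM final), then compounds titrated from 0.7 nM to 77 uM, then 80 uM 4-methylumbelliferyl alpha-D-galactopyranoside; after 20 min at room temperature a pH 10 NaOH/glycine stop precedes fluorescence reading at 365/440 nm.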
# [16] = target: Alpha-galactosidase A (Homo sapiens) (UniProt P06280); experiment: Counterscreen for Glucocerebrosidase Inhibitors: qHTS Assay for Human alpha-Galactosidase at pH 4.5 (AID 992)
# Alpha-galactosidase A (Homo sapiens), sequence (P06280 whole entry, looked up): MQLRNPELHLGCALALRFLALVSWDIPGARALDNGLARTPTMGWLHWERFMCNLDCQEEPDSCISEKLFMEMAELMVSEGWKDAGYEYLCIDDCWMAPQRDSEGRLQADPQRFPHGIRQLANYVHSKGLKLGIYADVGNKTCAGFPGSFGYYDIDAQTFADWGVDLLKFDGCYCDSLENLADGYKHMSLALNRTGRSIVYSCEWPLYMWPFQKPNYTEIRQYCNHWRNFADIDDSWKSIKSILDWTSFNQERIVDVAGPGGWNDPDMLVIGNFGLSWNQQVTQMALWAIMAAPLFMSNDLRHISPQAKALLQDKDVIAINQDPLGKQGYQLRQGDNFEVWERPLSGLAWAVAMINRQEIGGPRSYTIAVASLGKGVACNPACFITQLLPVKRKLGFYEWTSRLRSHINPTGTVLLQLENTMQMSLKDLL
# Procedure, shortened: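 Fluorogenic 1536-well qHTS at pH 4.5 (citrate, Tween-20): 2 nM enzyme, 80 uM 4-MU-alpha-galactoside, 20 min room temperature, NaOH/glycine stop. Titration 0.7 nM to 77 uM, data normalized to no-enzyme and full-activity controls, Hill-fitted AC50.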
# [17] = target: alpha-glucosidase (Oryza sativa, rice) (UniProt Q653V4); experiment: Counterscreen for Glucocerebrosidase Inhibitors: qHTS Assay for Rice alpha-Glucosidase at pH 5.0 (AID 997)
# Procedure, shortened: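 Endpoint fluorogenic assay at pH 5.0: compounds (0.7 nM to 77 uM) titrated against 4 nM rice enzyme and 400 uM 4-MU-alpha-glucoside for 20 min at room temperature; NaOH/glycine stop, read ex 365/em 440 nm, Hill-fitted AC50.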
# [18] = target: Alpha-galactosidase (Coffea arabica) (UniProt Q42656); experiment: Counterscreen for Glucocerebrosidase Inhibitors: qHTS Assay for Coffee Bean alpha-Galactosidase at pH 5.9 (AID 998)
# Procedure, shortened: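 In 50 mM citric acid pH 5.9 with 0.005% Tween-20, coffee bean enzyme hydrolyses 80 uM 4-MU alpha-D-galactopyranoside over 20 min at RT. Activity is normalized to controls; AC50 comes from Hill-modelled concentration-response data.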
# [19] = target: Mitogen-activated protein kinase 10 (Mus musculus) (UniProt Q61831); experiment: JNK3 AlphaScreen Assay (AID 530; active = well fitted curve in either direction with a large enough effect, not every such curve was filed as active;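 note: kinase came from lysate of stimulated human HepG2 cells; signal reports phosphorylation of biotinylated GST-cJun 1-79 at Ser73 with 10 µM ATP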)
# Procedure, shortened: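 Phosphorylation of biotinylated GST-cJun(1-79) at Ser73 is measured by AlphaScreen proximity luminescence. Enzyme is JNK3 in HepG2 lysates activated with interleukin-1beta and tumor necrosis factor alpha; ATP is 10 uM final.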
# [20] = target: Muscarinic acetylcholine receptor M1 (Rattus norvegicus) (UniProt P08482); experiment: qHTS Assay for Antagonists of Acetylcholine Muscarinic M1 Receptor: Measurement of IP-One Response (AID 944); note: nearly all actives have a fitted effect of over 75% in size; note: potency is the fitted concentration of half-maximal effect
# Procedure, shortened: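 Antagonist mode with rat M1 receptor transfected into CHO cells. Compound is added first for 10 min, carbachol at its EC80 follows for 30 min, and lysis reagents then allow TR-FRET detection of accumulated IP1.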
# [21] = target: Ubiquitin carboxyl-terminal hydrolase 1 (Homo sapiens) (UniProt O94782); experiment: Inhibitors of USP1/UAF1: Pilot qHTS (AID 504865);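 note: rhodamine fluorescence freed from ubiquitin-rhodamine substrate followed over time; top concentration of the series differs between compounds; nearly all actives have a fitted effect of over 35% in size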
# Procedure, shortened: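 Deubiquitinase activity followed as kinetic rhodamine fluorescence release from 150 nM Ub-Rho. 1 nM USP1/UAF1 with compound, after 15 min room-temperature preincubation, in HEPES pH 7.8 buffer containing TCEP, EDTA, BSA and Tween-20.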
# [22] = qHTS Assay for Identification of Small Molecule Agonists for Hypoxia Response Element Signaling Pathway (AID 914; active = well fitted activation curve with a large enough effect in the signal ratio, with a control signal flat, not every such curve was filed as active; the % refers to the signal ratio); conditions: ME-180 (cervical carcinoma) HRE-bla reporter, beta-lactamase ratio, CoCl2, 17 h; active compounds read high
# Procedure, shortened: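 HRE-bla ME-180 cells with beta-lactamase reporter under hypoxia response element, compounds with EC50 CoCl2 for 17 hours at 37 C. CCF4 substrate, 460nm/530nm emission ratio gave %Activity; AC50 from titration series.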
smiles,measurement,setting,value
C[C@]12CC[C@H](O)C[C@@H]1CC[C@H]1[C@H]2CC[C@]2(C)[C@H](C(=O)CO)CC[C@@H]12,"activity change, negative = inhibition",[1],0.537% [at 38 µM]
same,Potency,[2],25.1 µM (active)
same,"activity change, negative = inhibition",[3],0.826% [at 38 µM]
same,"activity, negative = inhibition",[4],11.8% [at 38 µM]
same,Potency,[5],> 46 µM
same,Potency,[6],> 46 µM
same,outcome,[7],inactive
same,outcome,[8],inactive
same,Potency,[9],inactive
same,Potency,[10],inactive
same,outcome,[11],inactive
same,Potency,[12],inactive
same,outcome,[13],inactive
same,outcome,[14],inactive
same,outcome,[15],inactive
same,outcome,[16],inactive
same,outcome,[17],inactive
same,outcome,[18],inactive
N[C@H](Cc1ccc(N(CCCl)CCCl)cc1)C(=O)O,"activity change, negative = inhibition",[1],23.8% [at 38 µM]
same,Potency,[2],15.8 µM (active)
same,"activity change, negative = inhibition",[3],-21.6% [at 38 µM]
same,"activity, negative = inhibition",[4],4.88% [at 38 µM]
same,Potency,[5],> 46 µM
same,Potency,[6],> 46 µM
same,Potency,[19],inactive
same,outcome,[7],inactive
same,outcome,[8],inactive
same,Potency,[20],inactive
same,outcome,[13],inactive
same,outcome,[14],inactive
same,outcome,[15],inactive
same,outcome,[16],inactive
same,outcome,[17],inactive
same,outcome,[18],inactive
COc1ccc(C[C@@H]2NC[C@H](O)[C@@H]2OC(C)=O)cc1,"activity change, negative = inhibition",[1],-118% [at 17.2 µM] (active)
same,"activity change, negative = inhibition",[3],-130% [at 17.2 µM] (active)
same,"activity, negative = inhibition",[4],-101% [at 17.2 µM] (active)
same,Potency,[5],> 20.6 µM
same,Potency,[6],> 20.6 µM
same,Potency,[19],inactive
same,outcome,[7],inactive
same,Potency,[21],inactive
COc1cc(C[C@H](C)N)c(OC)cc1I,"activity change, negative = inhibition",[1],8.22% [at 38 µM] and 4.79% [at 38 µM]
same,Potency,[2],6.31 µM (active) and 12.6 µM (active)
same,"activity change, negative = inhibition",[3],-22.6% [at 38 µM] and -16.3% [at 38 µM]
same,"activity, negative = inhibition",[4],-6.07% [at 38 µM]
same,Potency,[5],> 46 µM
same,Potency,[6],> 46 µM
same,Potency,[19],inactive
same,outcome,[7],inactive
same,outcome,[8],inactive
same,Potency,[9],inactive
same,activation,[22],2.02% and -7.45%
same,outcome,[11],inactive
same,Potency,[12],0.891 µM (active)
same,outcome,[13],inactive
same,outcome,[14],inactive
same,outcome,[15],inactive
same,outcome,[16],inactive
same,outcome,[17],inactive
same,outcome,[18],inactive
CCCN1CC[C@@H]2c3cc(O)ccc3CC[C@H]21,"activity change, negative = inhibition",[1],-14.4% [at 38 µM]
same,Potency,[2],inactive
same,"activity change, negative = inhibition",[3],-28.7% [at 38 µM]
same,Potency,[5],> 46 µM
same,Potency,[6],> 46 µM
same,Potency,[19],inactive
same,outcome,[7],inactive
same,outcome,[8],inactive
same,Potency,[10],inactive
same,outcome,[11],inactive
same,Potency,[12],14.1 µM (active)
same,Potency,[20],14.1 µM (active)
same,outcome,[13],inactive
same,outcome,[14],inactive
same,outcome,[15],inactive
same,outcome,[16],inactive
same,outcome,[17],inactive
same,outcome,[18],inactive
